Laboratory results from PubChem BioAssay (NCATS).
Inconclusive results are not listed. Active and inactive are the calls of the source. Calls follow the shape of the dose curve; as a rule, active = well fitted activation curve with a large enough effect in the main read-out, with a control signal flat (not every such curve was filed as active); inconclusive = small, poorly fitted or top-dose-only effect, or effect the other way, or a change in a side signal; inactive = flat fitted curve, though single readings scatter.

Molecular target: 3',5'-cyclic-AMP phosphodiesterase 4B (Homo sapiens) (UniProt Q07343)
Sequence (Q07343 whole entry, looked up): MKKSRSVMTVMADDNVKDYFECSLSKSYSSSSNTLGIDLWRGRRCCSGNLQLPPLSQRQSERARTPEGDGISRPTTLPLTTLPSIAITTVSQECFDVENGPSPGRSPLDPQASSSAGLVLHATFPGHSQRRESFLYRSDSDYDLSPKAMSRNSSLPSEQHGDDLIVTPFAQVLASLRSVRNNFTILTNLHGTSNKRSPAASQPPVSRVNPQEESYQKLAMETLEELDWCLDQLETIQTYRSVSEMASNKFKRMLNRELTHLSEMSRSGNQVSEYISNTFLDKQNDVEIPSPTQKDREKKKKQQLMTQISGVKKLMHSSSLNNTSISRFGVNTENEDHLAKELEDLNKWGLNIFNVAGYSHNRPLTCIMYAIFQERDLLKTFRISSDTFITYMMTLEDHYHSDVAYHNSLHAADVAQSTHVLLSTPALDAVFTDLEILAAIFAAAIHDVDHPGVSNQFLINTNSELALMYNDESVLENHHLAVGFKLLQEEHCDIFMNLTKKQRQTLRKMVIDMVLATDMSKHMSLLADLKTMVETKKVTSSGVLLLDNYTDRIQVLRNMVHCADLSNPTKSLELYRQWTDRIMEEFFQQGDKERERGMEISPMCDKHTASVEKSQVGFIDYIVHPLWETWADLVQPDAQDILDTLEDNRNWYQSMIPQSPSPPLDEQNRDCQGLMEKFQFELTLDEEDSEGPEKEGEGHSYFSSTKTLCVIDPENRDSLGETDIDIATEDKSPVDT
Assay: qHTS Assay for Inhibitors of PDE-IV (AID 607)
Conditions: HEK293 ACTOne CNG channel cells, membrane potential fluorescence; series mostly up to 22.9 µM
From the text: NIH Chemical Genomics Center [NCGC]
NIH Molecular Libraries Screening Centers Network [MLSCN]
The cyclic nucleotide phosphodiesterases (PDEs) are proteins that catalyze hydrolysis of 3', 5'-cyclic nucleotides, such as cyclic adenosine monophosphate (cAMP) and cyclic guanosine monophosphate (cGMP), to their corresponding 5'-nucleotide monophosphates. These enzymes play an important role in controlling cellular concentrations of cyclic nucleotides and have a central role in a variety of intracellular signaling events. cAMP PDEs are emerging as a promising class of drug targets in asthma and cardiovascular disease therapeutic areas.
There are no commercially available cell-based screening assays for PDE inhibitors: currently biochemical assays are done using pure substrates (cAMP or cGMP) and purified recombinant PDE enzymes. As with other biochemical screens on intracellular targets, false positives and false negatives may result from issues involving cell membrane permeability, cellular metabolism, and the like.
Here we report the development of a cell-based screening assay for cAMP phosphodiesterase (PDE) inhibitors. The assay is based on the BD ACTOne# technology (BD Biosciences) which utilizes a modified cyclic nucleotide-gated channel (CNG) to monitor intracellular cAMP changes in live cells. The CNG channel is localized on the plasma membrane, and opens when the intracellular cAMP level increases, resulting in ion flux and cell membrane depolarization. The influx of cations through the CNG channel can be quantified using membrane potential (MP) dyes. We modified the BD ACTOne technology to allow the detection of PDE inhibitors, and performed an inhibitor screen for PDE-IV, which is expressed endogenously in HEK293 cells. We optimized this assay in homogeneous 1536-well plate assay format for high throughput screening.
NCGC Assay Protocol Summary:
The medium contained 10% FBS (Invitrogen), 2 mM L-glutamine, and 250 ug/ml G418 (Cellgro) and 1 ug/ml puromycin (Clontech). ACTOneTM parental cells (BD Biosciences) were maintained in the same medium without puromycin.
The activity of the CNG channel was measured by BD ACTOneTM membrane potential dye kit (BD Biosciences). Forskolin, a positive control for cAMP activation and RO 20-1724, a PDE inhibitor, were both purchased from Sigma and solublized in DMSO.
Sequence,Parameter,Value,Description
1,Reagent,3 uL,1000 cells/well 1536 TC treated Black plate
3,Compound,0.5 uL,Kalypsys dispense RO 20-1724 100 uM final [A]
4,Reagent,3 uL,BD membrane potential dye
6,Compound,23 nL,Final concentration was 0.7nM to 22.9uM
8,Detector,EX 535 / EM 590 [B],Envision
Footnotes: [A] The stock 2 mM RO 20-1724 PDE inhibitor was made in 10 % DMSO. Parental cell line received 10 uM forskolin + 100 uM RO. [B] Envsion settings: Bottom Excitation 535/20 nm top emission 590/20, gain of 150 and 5 flashes per well.
Keywords: PDE, PDE-IV, cytotoxicity, flourescence, MLSMR, MLSCN, NIH Roadmap, qHTS, NCGC

SMILES | outcome
O=C(O)[C@H]1C2c3ccccc3C(c3ccccc32)[C@@H]1C(=O)NCC1CC1 | inactive
O=[As](O)(O)c1ccc(Cc2ccc([As](=O)(O)O)cc2)cc1 | inactive
NC[C@H](O)c1cc(O)c(O)cc1F | inactive
CC1=NN(c2ccc(S(=O)(=O)O)cc2C)C(=[OH+])[C@H]1N=Nc1cc(S(=O)(=O)O)ccc1C(=O)O.O.[Cr] | inactive
O=C(CCN1CC2CCC(CC2)C1)c1cccs1 | inactive
CC(C)CCC1(CCN)C(=O)NC(=O)NC1=O | inactive
C[C@]12CC[C@@H]3[C@H](CCC4=CC(=O)CC[C@]43C)[C@]1(O)CC[C@@]2(O)C(=O)CO | inactive
CCN=C=NCCCN(C)C | inactive
C[C@@]12CC[C@H]3[C@H](CCC4=CC(=O)CC[C@H]43)[C@H]1CC[C@H]2OC1(O)C(=O)c2ccccc2C1=O | inactive
O=C(O)Cc1ccc([N+](=O)[O-])cc1[N+](=O)[O-] | inactive
CC(C)[C@@]1(NC(=O)[C@H]2C[C@H]3c4cccc5[nH]cc(c45)C[C@@H]3N(C)C2)O[C@]2(O)[C@H]3CCCN3C(=O)[C@H](Cc3ccccc3)N2C1=O | inactive
FC(F)(F)c1nc2ccc(SSc3ccc4nc(C(F)(F)F)[nH]c4c3)cc2[nH]1 | inactive
CC[C@]1(OC(=O)CN)C(=O)OCc2c1cc1n(c2=O)Cc2cc3ccccc3nc2-1 | inactive
CSC([N-]/N=C/c1cccc(C)n1)=[S]=[Cu].CS[C@H]([S-])[N-]/N=C/c1cccc(C)n1 | inactive
Cc1ccc(C2(c3ccc(C)c(O)c3C)CCN(C)CC2)c(C)c1O | inactive
O=C(O)C[C@H]1NCc2cc3ccccc3nc21 | inactive
NC(CCl)=N[C@H]1CN2CCC1CC2 | inactive
CCCN1CC[C@@H]2c3cc(O)ccc3CC[C@H]21 | inactive
O=C(O)[C@H]1[O][Sb][O][C@@H](C(=O)O)C1O (stereo not given in full) | inactive
C[C@H](c1ccccc1)N1CCN([C@@H](C)c2ccccc2)CC1 | inactive

SMILES | outcome
CSc1ccc2c(c1)c(CCN)c(C)n2Cc1ccccc1Cl | inactive
ClCC[N+]12CC[N+](CCCl)(CC1)C2 (tested in a mixture with another compound) | inactive
C=C[C@@H]1CN2CC[C@H]1C[C@H]2[C@H](O)c1ccnc2ccccc12 | inactive
CC(C)c1ccc(C(O)(C(=O)O)c2ccc(C(C)C)cc2)cc1 | inactive
Cn1c(=O)c2[nH]cnc2n(C)c1=O.[CH2-][C@H](Cc1cccc2cc(C(=O)O)c(=O)oc12)OC.[Hg].[OH-] | inactive
CN1C[C@H](C(=O)N[C@@]2(C)O[C@@]3(O)[C@H]4CCCN4C(=O)[C@@H](Cc4ccccc4)N3C2=O)C=C2c3cccc4[nH]cc(c34)C[C@@H]21 | inactive
COc1cc2ccccc2c2cc([N+](=O)[O-])oc12 | inactive
CCOC(=O)c1ccc2[nH]c(-c3ccc(S(=O)(=O)F)cc3)cc(=O)c2c1 | inactive
NCCCN1CCN(c2ccccc2)CC1 | inactive
CC(C)N[C@@H](C)Cc1ccc(I)cc1 | inactive
O=S(=O)(NCCO)c1cc[c]([Sb](=[O])([OH])[OH])cc1 | inactive
CCCOC(=O)[C@@H]1[C@@H](C(=O)O)[C@H]2CC[C@@H]1O2 | inactive
C[N+]1([O-])[C@H]2CC[C@H]1CC(OC(=O)[C@@H](CO)c1ccccc1)C2 (stereo not given in full) | inactive
O=[N+]([O-])c1cc(-c2ccc([As](=O)(O)O)cc2)ccc1[As](=O)(O)O | inactive
CN1CCN(c2ccc([N+](=O)[O-])c3[nH]o[n+](=O)c23)CC1 | inactive
CC[C@@](O)(C(=O)O)c1cc2n(c(=O)c1CO)Cc1cc3ccccc3nc1-2 | inactive
NS(=O)(=O)c1ccc(-c2ccc([As](=O)(O)O)cc2)cc1 | inactive
CO[C@@H]([CH2][Hg])CN1C(=O)c2ccccc2S1(=O)=O.Cn1c(=O)c2nc[nH]c2n(C)c1=O | inactive
O=C(O)[C@H]1[C@H](C(=O)O)[C@H]2CC[C@@H]1O2 | inactive
CC(=O)O[C@H]1CC[C@@]2(C)[C@@H](CC[C@H]3[C@H]2CC(=O)[C@]2(C)[C@@H]3C[C@@H](N3CC3)[C@H]2C(C)=O)C1 | inactive
